Source: PubChem BioAssay (NCI)
This is part of a sample that, as a whole, favours compounds with a hit. Of some 79,000 tested, about 15% had one in any assay. Values without a mark were called inactive. Calls of active or inactive are those of the source. Cut-off read from the data, not from the text of the source: active = growth inhibition above about 70%; inactive = the rest.

Assay: NCI Yeast Anticancer Drug Screen. Data for the wt1 strain (AID 149);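 note: 0% = growth of vehicle-treated wt1 cultures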
Details: S. cerevisiae wt1 strain (SPY 50644) growth inhibition, stronger effect = higher value
Method: Growth inhibition of yeast strains with defined genetic alterations is measured as a screen for potential anti-cancer activity. Selected strains with alterations in DNA damage repair or cell cycle control were exposed to compounds and growth inhibition was measured relative to vehicle treated controls. The strain used in this assay is wt1

SMILES | growth inhibition (at 1.2 µM) [%] | growth inhibition (at 3.7 µM) [%] | growth inhibition (at 11.0 µM) | growth inhibition (at 33.0 µM) | growth inhibition (at 100.0 µM)
CSC(=S)N/N=C(\C)c1cccc(C)n1 | -4 | -7 | -4% | 19% | 99% (active)
Brc1ccc(-c2cc3c(cc2C2SCCS2)OCO3)cc1 | -24 | -17 | -26% | -14% | -7%
CC(=O)N/N=C/C(C)(C)C(C)(C)/C=N/NC(C)=O | -3 | -5 | 2% | 27% | 42%
N#CC(C(=O)Nc1ccccc1)C1=C(Cl)C(=O)c2ccccc2C1=O (stereo not given) | -23 | 12 | 95% (active) | 97% (active) | 96% (active)
Cc1c(C(=O)C(=O)c2ccccc2)c(C)c(C(=O)C(=O)c2ccccc2)c(C)c1C(=O)C(=O)c1ccccc1 | 0 | 1 | -1% | -4% | -5%
C[C@@H]1C[C@H]2[C@@H]3CCC4=CC(=O)C=C[C@]4(C)[C@@]3(Cl)[C@@H](Cl)C[C@]2(C)[C@@]1(O)C(=O)COP(=O)(O)O | 1 | -2 | -3% | -4% | -2%
Cc1ccc(Cl)c2[nH]c(-c3ccccc3)cc(=O)c12 | -3 | -3 | -4% | -2% | 0%
CCCCCCCCCCC(=O)Cl | 9 | -2 | -5% | -5% | 85% (active)
